Experimental data reported in PubChem BioAssay (Tox21).
Records with an inconclusive call do not appear. Calls of active or inactive are those of the source. Calls come from the whole dose curve.

Assay: p53 small molecule agonists, cell-based qHTS assay with rat liver microsomes: qHTS cell viability counter screen (AID 1963580); note: nearly all actives have a fitted effect of over 45% in size
Conditions: p53RE-bla HCT-116 + rat microsomes, ATP viability, 16 h; series mostly up to 66 µM; activity change, negative = cytotoxicity: at the top concentration
From the text: National Center for Advancing Translational Sciences [NCATS]
Division of Preclinical Innovation [DPI]
U.S. Environmental Protection Agency [EPA]
National Institutes of Environmental Health Sciences [NIEHS]
National Toxicology Program [NTP]
U.S. Food and Drug Administration [FDA]
p53, a tumor suppressor protein, is activated following cellular insult, including DNA damage and other cellular stresses. The activation of p53 regulates cell fate by inducing DNA repair, cell cycle arrest, apoptosis, or cellular senescence. The activation of p53, therefore, is a good indicator of DNA damage and other cellular stresses. The CellSensor p53RE-bla HCT-116 cell line contains a stably integrated beta-lactamase reporter gene under control of the p53 response elements. The activation of the reporter gene under culture conditions can be detected by fluorescence intensity. This cell line was used to screen the Tox21 10K compound library in the condition of presence of rat liver microsomes and to identify agonists that activate the p53 signaling pathway after in vitro metabolic activation (Ooka et al., Archive of Toxicology 96:1975-1987, 2022). The cytotoxicity of the Tox21 compound library against the p53 RE-bla HCT-116 cell line was tested in parallel by measuring the intra cellular ATP content in the same wells.
Tox21 Assay Protocol Summary:
The p53RE-bla cells were dispensed at 4,000cells/3ul/well in 1536-well black-clear bottom plates. After the assay plates were incubated at 37 C, 5% CO2 incubator for 5 hours, 23 nL of compounds dissolved in DMSO, positive controls or DMSO only was transferred to the assay plate. Following compound addition, 3 uL of rat liver microsomes (Molecular Toxicology, Boone, NC) at final concentration of 0.5 mg/mL and 1uL of B-Nicotinamide adenine dinucleotide 2'-phosphate (NADPH) at final concentration of 0.5 mg/mL were transferred to the assay plate. The plates were incubated at 37 C for 16 hours. 1 uL of LiveBLAzer detection mixture was added to each well and the plates were incubated at room temperature in the dark for 2 h. Fluorescence intensity at 460 and 530 nm emission and 405 nm excitation were measured by an Envision plate reader. For cell viability readout that measures cytotoxicity, 4 ul/well of CellTiter-Glo reagent was added into the assay plates using a Flying Reagent Dispenser. After 30 min incubation at room temperature, the luminescence intensity in the plates was measured using a ViewLux plate reader.
% is set by controls: 0 for no effect and ±100 for the full control effect; potency is the fitted concentration of half-maximal effect.

Compound | activity change, negative = cytotoxicity | Potency
Cc1ccc2nc(N)[nH]c(=O)c2c1Sc1ccncc1 | 0.315% [at 30.3 µM] (inactive) | –
CCCCC/C=C/CC1CC(=O)OC1=O (stereo not given) | -0.852% (inactive) | –
CC(C)(C)C1=CC(=O)C(C(C)(C)C)=CC1=O | -0.0744% [at 30.3 µM] (inactive) | –
CC(C)OC(=O)c1ccccc1 | 0% (inactive) | –
Oc1ccc(Nc2ccccc2)cc1 | -3.91% (inactive) | –
CCCCC(CC)COC(=O)COc1ccc(Cl)cc1Cl (stereo not given) | 7.91% (inactive) | –
CCOC(CN1CCN(CC(C)C(=O)c2ccccc2)CC1)c1ccccc1 (stereo not given) | 0.0683% [at 13.5 µM] (inactive) | –
Cc1ncc([N+](=O)[O-])n1CC(C)O (stereo not given) | -1.1% [at 30.3 µM] (inactive) | –
O=S(=O)(c1ccccc1)c1ccc(Cl)cc1 | 1.43% (inactive) | –
CC(C)=CCC/C(C)=C/CC/C(C)=C/C(=O)OCC(=O)[C@@]1(O)CC[C@H]2[C@@H]3CCC4=CC(=O)C=C[C@]4(C)[C@H]3[C@@H](O)C[C@@]21C | 5.18% [at 30.3 µM] (inactive) | –
NS(=O)(=O)c1cc2c(cc1Cl)CN(C1CCCCC1)C2=O | -0.202% [at 30.3 µM] (inactive) | –
OCCSc1ccccc1 | 9.27% (inactive) | –
CC1=CC(=O)CC(C)(C)C1=O | -0.55% (inactive) | –
O=C(OCc1ccccc1)C(=O)OCc1ccccc1 | 19.6% (inactive) | –
CCCCCCCC1CCCC1=O (stereo not given) | 2.37% (inactive) | –
CNC(=O)c1c(I)c(NC(=O)CCCCC(=O)Nc2c(I)c(C(=O)O)c(I)c(C(=O)NC)c2I)c(I)c(C(=O)O)c1I | 1.04% [at 30.3 µM] (inactive) | –
CC(C(=O)O)c1ccc(C(=O)c2ccccc2)s1 (stereo not given) | -7.89% [at 30.3 µM] (inactive) | –
COc1ccc(CN2CCN(C(c3ccc(F)cc3)c3ccc(F)cc3)CC2)c(OC)c1OC | -13.8% [at 30.3 µM] (inactive) | –
OC1(c2ccccc2)CCNCC1 | -1.67% [at 30.3 µM] (inactive) | –
C=C(C)C(=O)OCCCCCCCCCCOC(=O)C(=C)C | 13.2% (inactive) | –

Compound | activity change, negative = cytotoxicity | Potency
Cc1ccccc1C(=O)O | 2% (inactive) | –
O=C1CC2(CCCC2)CC(=O)N1CCNCC1COc2ccccc2O1 (stereo not given) | 1.94% [at 30.3 µM] (inactive) | –
COc1ccc(OC)c(OC)c1 | 3.81% (inactive) | –
CCNS(=O)(=O)c1ccc(C)cc1 | 0.228% (inactive) | –
CCN1CN(CC)CN(CC)C1 | -7.67% (inactive) | –
COCCO | 1.64% (inactive) | –
Cc1ccc2c(c1[N+](=O)[O-])C(=O)c1ccccc1C2=O | 4.88% [at 30.3 µM] (inactive) | –
CC12CCCC=C1C(=O)OC2=O (stereo not given) | 0.182% (inactive) | –
CC(C)CC(C)CC(C)CC(C)COC(=O)c1ccccc1C(=O)OCC(C)CC(C)CC(C)CC(C)C (stereo not given) | -6.3% (inactive) | –
CC(NC(CCc1ccccc1)C(=O)O)C(=O)N1C(=O)N(C)CC1C(=O)O (stereo not given) | 0.0797% [at 30.3 µM] (inactive) | –
O=C1NCN(c2ccccc2)C12CCN(CCCC(c1ccc(F)cc1)c1ccc(F)cc1)CC2 | -14.4% [at 30.3 µM] (inactive) | –
Cc1nc2n(c(=O)c1CCN1CCC(c3noc4cc(F)ccc34)CC1)CCCC2 | -4.29% [at 30.3 µM] (inactive) | –
CC(C)(C)OC(=O)c1ccccc1C(=O)O | 1.65% (inactive) | –
C[N+]12CCC(CC1)C(OC(=O)C(O)(c1ccccc1)c1ccccc1)C2 (stereo not given) | 1.77% [at 30.3 µM] (inactive) | –
NC(=O)C(=O)N/N=C/c1ccc([N+](=O)[O-])o1 | -2.06% [at 30.3 µM] (inactive) | –
C=CC/C=C/C | -1.32% (inactive) | –
CCc1cc(S(=O)(=O)O)c2cc(C(C)C)cccc1-2 | 0.469% [at 30.3 µM] (inactive) | –
CC(C)C(=O)OCc1cccc(OC(=O)[C@@H]2N3C(=O)[C@@H](NC(=O)Cc4ccccc4)[C@H]3SC2(C)C)c1 | -1.85% [at 30.3 µM] (inactive) | –
O=c1cccccc1O | – | 29.4 µM (active)
CCCCCCCC/C=C\CCCCCCCC(=O)OC[C@@H](O)[C@H]1OC[C@H](O)[C@H]1O | 4.33% (inactive) | –
